Results on 8 compounds are retold here after PubChem BioAssay (NCI).

SMILES strings stand for the structures. This is part of a sample that, as a whole, favours compounds with a hit. Of some 83,000 tested, about 20% had one in any assay.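 Note: values are percent growth. 100 is the growth of untreated cells, values between 100 and 0 indicate rising inhibition; between -100 and 0 indicates cell death.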 Unmarked numbers belong to inactive results. Calls of active or inactive are those of the source. Rule for the calls: active = growth percent below 10; inactive = the rest.

Among the test systems are SK-MEL-2 melanoma; EKVX NSCLC; SN12C renal; UO-31 renal; TK-10 renal; ACHN renal; A498 renal; CCRF-CEM leukemia; MOLT-4 leukemia; SR leukemia; RPMI-8226 leukemia; OVCAR-8 ovarian; OVCAR-5 ovarian; OVCAR-4 ovarian; SK-OV-3 ovarian; IGROV1 ovarian; OVCAR-3 ovarian; NCI/ADR-RES ovarian; HS 578T breast.
What all share (assay): NCI-60 one-dose screen, 48 h (100 = growth as untreated, 0 = no growth, -100 = all killed)
What all share (settings): 10 µM unless noted

With `CC(=O)N[C@@H](CNC(=O)c1cc(NC(=O)c2cc(NC(=O)c3cc(NC(=O)c4nccn4C)cn3C)cn2C)cn1C)CC(=O)Nc1cn(C)c(C(=O)Nc2cc(C(=O)Nc3cc(C(=O)Nc4cc(C(=O)NCCCN(C)CCCNC(=O)c5cccc(C(=O)O)c5)n(C)c4)n(C)c3)n(C)c2)n1`, the growth in the assay on SK-MEL-2 melanoma is 89.4%; in the assay on EKVX NSCLC it was 102%; in the assay with SN12C renal it was 100%; in the assay with UO-31 renal it was 77.1%; with TK-10 renal, 93.1%; in the assay with ACHN renal it was 75.1%. Also, the growth with A498 renal was 92.9%; in the assay with CCRF-CEM leukemia it was 103%; in the assay with MOLT-4 leukemia, 120%; with SR leukemia, 77.2%; in the assay with RPMI-8226 leukemia it was 105%; in the assay with OVCAR-8 ovarian, 96%. In addition, the growth with OVCAR-5 ovarian is 121%; with OVCAR-4 ovarian, 64%; in the assay with SK-OV-3 ovarian, 115%; in the assay on IGROV1 ovarian, 113%; in the assay on OVCAR-3 ovarian, 102%; in the assay on NCI/ADR-RES ovarian, 87.4%.

For the compound `COc1ccc2c(c1)/C(=C/c1c(-c3cc(OC)c(OC)c(OC)c3Br)nc3sccn13)C(=O)N2`, the growth in the assay with SK-MEL-2 melanoma is 87.3%; in the assay with EKVX NSCLC it was 84.6%; with SN12C renal, 120%; in the assay on UO-31 renal, 83.3%; in the assay on TK-10 renal, 118%; in the assay on ACHN renal it was 86.5%. The growth in the assay with A498 renal was 108%; in the assay on CCRF-CEM leukemia it was 81%; in the assay with MOLT-4 leukemia, 73.2%; in the assay with SR leukemia, 95.1%; in the assay with RPMI-8226 leukemia it was 85.9%; in the assay on OVCAR-8 ovarian it was 99.6%. The growth with OVCAR-5 ovarian was 105%; in the assay on OVCAR-4 ovarian it was 100%; in the assay on SK-OV-3 ovarian, 96.6%; in the assay with IGROV1 ovarian it was 45.7%; in the assay on HS 578T breast, 83.2%; with NCI/ADR-RES ovarian, 92.2%.

With `COc1ccc(C2=NN(C(=O)COc3ccc(Cl)cc3)C(O)(c3cc(F)c(Cl)cc3Cl)C2)cc1` (stereo not drawn), the growth in the assay on SK-MEL-2 melanoma is 99.2%; in the assay on EKVX NSCLC, 80.5%; in the assay with SN12C renal, 119%; with UO-31 renal it was 74.7%; in the assay with TK-10 renal it was 89.5%; in the assay with ACHN renal it was 104%. Further, the growth in the assay on A498 renal was 95.3%; with CCRF-CEM leukemia, 7.54% (active); in the assay with MOLT-4 leukemia, 77.3%; in the assay with SR leukemia it was 17%; in the assay on RPMI-8226 leukemia it was 80.9%; in the assay on OVCAR-8 ovarian, 91%. In addition, the growth in the assay on OVCAR-5 ovarian was 96.6%; in the assay on OVCAR-4 ovarian it was 98.8%; with SK-OV-3 ovarian, 94.6%; in the assay with IGROV1 ovarian, 60.4%; in the assay on HS 578T breast, 102%; in the assay with NCI/ADR-RES ovarian, 99%.

Consider `O=C1OC(=O)C2C3CC(c4ccccc43)C12` (stereo not drawn), for which the growth in the assay on SK-MEL-2 melanoma is 125%; in the assay with EKVX NSCLC, 99.3%; in the assay with SN12C renal, 113%; in the assay with UO-31 renal, 76.2%; in the assay on TK-10 renal, 123%; in the assay with ACHN renal, 90.1%. The growth was 110% in the assay on A498 renal; 98.8% with CCRF-CEM leukemia; 104% in the assay with MOLT-4 leukemia; 104% with SR leukemia; 99.7% in the assay on RPMI-8226 leukemia; 92.4% in the assay on OVCAR-8 ovarian. The growth in the assay with OVCAR-5 ovarian was 85.5%; in the assay with OVCAR-4 ovarian it was 112%; with SK-OV-3 ovarian, 95.8%; in the assay with IGROV1 ovarian, 109%; with OVCAR-3 ovarian, 125%; with NCI/ADR-RES ovarian, 112%.

Turning to `Cc1cn(C2CC(N=[N+]=[N-])C(COP(=O)(O)OP(=O)(O)OP(=O)(O)O)O2)c(=O)[nH]c1=O` (stereo not drawn), the growth is 107% in the assay on SK-MEL-2 melanoma; 116% in the assay on EKVX NSCLC; 124% in the assay with SN12C renal; 98.5% in the assay on UO-31 renal; 113% in the assay with TK-10 renal; 124% with ACHN renal. In addition, the growth in the assay with A498 renal is 131%; in the assay on CCRF-CEM leukemia, -98% (active); in the assay on MOLT-4 leukemia it was 16.8%; with SR leukemia, 24.3%; in the assay on RPMI-8226 leukemia, 60.7%; with OVCAR-8 ovarian it was 120%. Moreover, the growth is 93% with OVCAR-5 ovarian; 108% in the assay with OVCAR-4 ovarian; 104% in the assay on SK-OV-3 ovarian; 75.5% with IGROV1 ovarian; 133% in the assay with HS 578T breast; 111% in the assay with NCI/ADR-RES ovarian.

For `O=C(N/N=C1\SCC(=O)N1c1ccccc1)c1cc(-c2cc3ccccc3o2)nn1-c1ccccc1`, the growth in the assay on SK-MEL-2 melanoma was 103%; in the assay with EKVX NSCLC, 96.7%; with SN12C renal it was 122%; in the assay on UO-31 renal, 118%; in the assay on TK-10 renal, 112%; in the assay on ACHN renal, 91%. In addition, the growth is 103% in the assay with A498 renal; -84.9% (active) with CCRF-CEM leukemia; 87% in the assay with MOLT-4 leukemia; 107% in the assay on SR leukemia; 66.4% in the assay with RPMI-8226 leukemia; 107% in the assay with OVCAR-8 ovarian. The growth with OVCAR-5 ovarian was 112%; with OVCAR-4 ovarian, 110%; in the assay on SK-OV-3 ovarian, 116%; in the assay with IGROV1 ovarian, 98.9%; with HS 578T breast, 109%.

Take `COc1ccccc1N1CCN(CC(O)COc2c(Br)c(Br)c(Br)c3c2OC(C)(C)C3)CC1` (stereo not drawn): the growth in the assay on SK-MEL-2 melanoma was 60.5%; in the assay with EKVX NSCLC, 117%; in the assay with SN12C renal, 65.8%; with UO-31 renal, 13.2%; in the assay with TK-10 renal it was 40.5%; in the assay on ACHN renal, 56.1%. For the same compound, the growth is 55.9% in the assay with A498 renal; -54.6% (active) in the assay on CCRF-CEM leukemia; -36.7% (active) with MOLT-4 leukemia; -50.4% (active) in the assay with SR leukemia; 1.1% (active) in the assay with RPMI-8226 leukemia; 62.2% with OVCAR-8 ovarian. Also, the growth with OVCAR-5 ovarian was 61.2%; in the assay with OVCAR-4 ovarian, 30.4%; in the assay with SK-OV-3 ovarian it was 84.2%; in the assay on IGROV1 ovarian, -19.7% (active); with HS 578T breast, 67.3%; in the assay with NCI/ADR-RES ovarian, 45.7%.

Consider `CCC1S/C(=N\N=C(/C)c2cc3ccccc3o2)N(c2ccccc2)C1=O` (stereo not drawn), for which the growth with SK-MEL-2 melanoma is 99.6%; with EKVX NSCLC, 135%; in the assay with SN12C renal it was 120%; with UO-31 renal, 75.9%; in the assay on TK-10 renal, 108%; with ACHN renal, 100%. The growth with A498 renal is 136%; with CCRF-CEM leukemia, -72.8% (active); in the assay on MOLT-4 leukemia, -80.8% (active); in the assay on SR leukemia, 15%; in the assay with RPMI-8226 leukemia it was 65.4%; with OVCAR-8 ovarian, 105%. Also, the growth in the assay on OVCAR-5 ovarian was 106%; in the assay with OVCAR-4 ovarian, 95.1%; in the assay with SK-OV-3 ovarian, 116%; with IGROV1 ovarian it was -12.9% (active); in the assay with HS 578T breast, 98.7%; in the assay with NCI/ADR-RES ovarian it was 89%.
